Data on 40 compounds can be found in PubChem BioAssay (EPA / NIEHS).

Calls of active or inactive are those of the source. Rule for the calls: active = hit-call score of the fitted dose curve at least 0.9, where 1 is the maximum; inactive = score below 0.9.

A short description of the test: ATG_M_32_CIS: Attagene CIS-FACTORIAL HepG2 Assay for M32 Transcription Factor (Internal Marker) (AID 2282949).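 Note: background control marker of the multiplexed CIS panel rather than a real target.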 As to conditions: HepG2 Attagene cis-factorial M32 reporter, mRNA; actives raise or lower the signal. The method, then:
ATG_CIS is a cell-based, multiplexed-readout assay that uses HepG2, a human liver cell line, with measurements taken at 24 hours after chemical dosing in a 24-well plate.ATG_M_32_CIS is one of 52 assay component(s) measured or calculated from the ATG_CIS assay. It is designed to make measurements of mRNA induction, a form of inducible reporter, as detected with fluorescence intensity signals by Reverse transcription polymerase chain reaction (RT-PCR) and Capillary electrophoresis technology.Data from the assay component ATG_M_32_CIS was analyzed into 1 assay endpoint. This assay endpoint, ATG_M_32_CIS, was analyzed with bidirectional fitting relative to DMSO as the negative control and baseline of activity. Using a type of inducible reporter, measures of mRNA for gain or loss-of-signal activity can be used to understand the background control at the transcription factor-level as they relate to the gene . Furthermore, this assay endpoint can be referred to as a secondary readout, because this assay has produced multiple assay endpoints where this one serves a background control function. To generalize the intended target to other relatable targets, this assay endpoint is annotated to the background measurement intended target family, where the subfamily is internal marker.
Human liver HepG2 cells are transiently transfected with multiple reporter transcription units (MRTUs) in 6-well plates using FuGene 6 reagent (Roche; 3 ml FuGene/1 mg DNA). The MRTU constructs are regulated by a cis-regulating element (promoter). […] A major difference between the CIS and TRANS system is that in CIS activities of endogenous TFs are measured, whereas the TRANS assay evaluates changes in activities of exogenous, chimeric NR-Gal4 proteins. […] At the end of 24 hour incubation, total RNA was isolated using TriZol reagent (Invitrogen). The isolated RNA is then reverse-transcribed using oligo(dT) primer and Mo-MLV reverse transcriptase (Invitrogen) with DNAse I (Ambion) treatment for 30 min. The one-tenth of the produced cDNA was amplified by PCR using Taq DNA polymerase (Invitrogen) and two reporter sequence-specific primers. The PCR products were fluorescently labeled by primer extension with 6-arboxyfluorescein (6-FAM) 5'-labeled reporter sequence-specific primer (2 min at 95 C, 20 s at 68 C and 10 min at 72 C) and these products were digested with 5U of HpaI (New England Biolabs) for 2h at 37 C. The fragments were purified using Qiaquick PCR columns (Qiagen), analyzed on an ABI 3130xL genetic analyzer (Applied Biosystems) with peak positions identified by using a set of X-rhodamine (ROX)-labeled MapMarker1000 molecular weight standards (BioVentures). The raw capillary electrophoresis data was processed using Attagraph software (Attagene).
On to `[N-]=[N+]=CC(=O)OC[C@H](N)C(=O)O`, for which the compound was classed as inactive. For the compound `N#CC(c1ccccc1)c1ccccc1`, the compound was classed as inactive. With `C[C@]12CCC(=O)C(O)=C1CC[C@@H]1[C@@H]2CC[C@]2(C)C(=O)CC[C@@H]12` the entry was “inactive”. In the case of `C=CCN(CC=C)C(=O)C(Cl)Cl`, the outcome was inactive. With `CC(O)CN(CC(C)O)CC(C)O` (stereo not given) the entry was “inactive”. Then `C=C(Cl)CCl`, with “inactive”; and `O=C(CCN1CC1)OCC(CO)(COC(=O)CCN1CC1)COC(=O)CCN1CC1`, with “inactive”; and `N#CCNCC#N`, with “inactive”. With `Cc1ncc(C[n+]2csc(CCO)c2C)c(N)n1` the entry was “inactive”; with `C=CCc1ccc(OC(=O)Cc2ccccc2)c(OC)c1`, “inactive”. `CCOC(=O)C1OC1(C)c1ccccc1` (stereo not given): the compound was called inactive.

`C=CC(=O)OCCO`: the outcome was inactive. Then `O=C(CCl)c1ccccc1`, with “inactive”; and `C=COCCCl`, with “inactive”; and `Nc1ccc(Cl)c(Cl)c1`, with “inactive”. As for `COc1ccc(CO)cc1`, the outcome was inactive. For `N#CCCCCC#N`, the outcome was inactive. Then `COc1ncc(F)c2nc(S(=O)(=O)Nc3c(F)cccc3F)nn12`, with “inactive”. As to `C=Cc1cccc(CCl)c1`, the compound was called inactive. With `CCOC(=O)N(C)N=O` the entry was “inactive”. On to `O=C1C=CC(=O)C=C1`, for which the call was inactive. Regarding `CCCOC(=O)c1ccccc1C(=O)OCCC`, the result was inactive. With `CC1CCCC1.[C-]#[O+].[C-]#[O+].[C-]#[O+].[Mn]`, the outcome was inactive. With `Cc1ccc(OP(=O)(Oc2ccc(C)cc2)Oc2ccc(C)cc2)cc1` (tested in a mixture with another compound) the entry was “inactive”. With `CC(C)C(=O)Cl` the entry was “inactive”; with `CCC[N+](=O)[O-]`, “inactive”. With `C=CC(=O)OC` the entry was “inactive”.

As for `CCC1CCC(=O)O1` (stereo not given), the result was inactive. As to `Nc1ccccc1C(=O)Oc1ccc2ccccc2c1`, the outcome was inactive. With `Oc1ccc(Cl)cc1` the entry was “inactive”. Then `CC=Cc1ccc2c(c1)OCO2`, with “inactive”. Then `BrCBr`, with “inactive”; and `CC(C)c1ccc(O)cc1`, with “inactive”. As to `O=C=Nc1ccccc1`, the result was inactive.

On to `CC(C)(O)C#N`, for which the compound was classed as inactive. On to `CC1(C)CC(=O)CC(C)(C)N1[O]`, for which the compound was called inactive. Regarding `O=c1c2ccccc2c(=O)c2c1cc(Cl)c1[nH]c3c([nH]c12)c(Cl)cc1c(=O)c2ccccc2c(=O)c13`, the result was inactive.

Turning to `Cc1ccccc1CCl`, the call was inactive. Then `CCCC=NO`, with “inactive”; and `CC(=O)/C=C/c1ccccc1`, with “inactive”.
